# Assay outcomes as filed in PubChem.
# RAM inhibit – blocks the yeast RAM network. AID 868. S. cerevisiae dse1pr::URA3 reporter, 5-FOA growth OD615, 2 d; analog-sensitive cbk1-as2 kinase mutant strain. inhibition, % at 50 µM. 190,000 tested, 1.8% active;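 active means inhibition above a set limit, 3 SD over mean compound inhibition, cut at about 8.4% in these data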;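 further: 0% = DMSO-only wells with no growth and 100% = 10 µM 1-NA-PP1 full growth; inhibition rescues growth on 5-FOA so higher OD means more RAM inhibition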
# CHOP inhibitor – CHOP inhibition in unfolded protein response; CHO-K1 CHOP-promoter luciferase, tunicamycin-induced, 15-18 h; inhibition, % at 10 µM; 220,000 tested, 3.8% active; AID 2732;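 active means compounds that reduced the stress-induced luciferase reporter signal by more than about 70% of percent inhibition, limit read from the data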;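 further: 0% = tunicamycin plus vehicle and 100% = wells without tunicamycin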
# WT yeast gro inh – growth inhibition of WT yeast, mitochondrial fusion screen. mitochondrial fusion phenotypic screen, WT strain. inhibition, % at 10 µM. 190,000 tested, 2.1% active. AID 1362; in the data active means inhibition above about 58%; tested in S. cerevisiae
# L major viab – Leishmania major promastigote growth inhibition | Leishmania major promastigotes, resazurin fluorescence viability | 200,000 tested, 9% active | inhibition, % at 10 µM; in the data active means inhibition above about 50%;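 further: promastigotes grown with compound for 44 hours at 28 °C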
# Starred values were filed as active, the others as inactive; . = no result shown; ! = not active in a repeat. Hits are enriched below; roughly 13% of the tested compounds scored in any of these assays.
SMILES,RAM inhibit,CHOP inhibitor,WT yeast gro inh,L major viab
CC(=O)N(C(C)=O)c1nc(-c2ccccc2)cn1/N=C/c1cccc([N+](=O)[O-])c1,.,91.8*,.,.
COc1cc(/C=C/c2cc(OC(C)=O)c3ccccc3n2)c(OC(C)=O)c([N+](=O)[O-])c1,2.9,86.7*,-2.6,8.1
CN(Cc1ccccc1)CC(O)COc1ccc(CNCCOc2cccnc2)cc1 (stereo unspecified),1.8,-1.4,0.6,84.3*
COCCNC(=O)c1cccc(C)c1[N+](=O)[O-],2.4,-2.0,4.3,-6.0
CN(C)CCCC1(c2ccc(F)cc2)OCc2cc(C#N)ccc21 (stereo unspecified),2.6,13.6,0.2,-5.3
O=C(CN1N=C(c2ccc(Cl)cc2)CCC1=O)NCc1cccnc1,0.0,-2.4,5.3,0.7
O=C(Nc1ccccc1N1CCOCC1)C1CCN(S(=O)(=O)c2cccc(C(F)(F)F)c2)CC1,0.6,56.3,-2.6,66.1*
C=CCN(Cc1nc(-c2cc(OC)ccc2OC)oc1C)C1CCS(=O)(=O)C1 (stereo unspecified),-0.8,12.2,-6.6,26.0
CN1CCN(Cc2cc(=O)oc3cc4c(cc23)CCC4)CC1,0.8,8.9,-11.7,65.4*
CCc1cc2c(cc3c(=O)n(CC(=O)NCCCN(CC)CC)nc(CC)n32)s1,-0.4,19.4,14.4,91.5*
COc1ccc(CN(C(=O)CN2C(=O)COc3ccccc32)C2CCCC2)c(OC)c1,0.2,14.0,-5.7,13.7
COCCN=c1scc(-c2ccc3c(c2)NC(=O)CO3)n1/N=C(\C)c1ccc(O)cc1,.,-4.3,.,.
COc1ccccc1CNC(=O)COC(=O)[C@H](Cc1c[nH]c2ccccc12)NC(=O)c1cccs1,3.7,17.5,5.9,-6.4
Cc1ccccc1-n1nc(C)c2cc(C(=O)NCc3cccnc3)sc21,0.1,40.2,15.7,69.2*
CCOC(=O)C(=O)NC(C)CCc1ccccc1 (stereo unspecified),-0.1,-33.3,9.3,-1.4
COc1cc(NC(=O)CCCl)cc(-n2cnnn2)c1,5.3,3.0,-7.5,2.0
CCCCC/C(=N\NC(=O)Nc1ccccc1)c1ccccc1,9.5*,13.6,9.7,47.5
O=C(NN=C(Cc1ccccc1)Cc1ccccc1)c1ccccc1F,-0.4,9.1,-19.8,64.2*
COc1cc(C(=O)NNC(=S)Nc2ccc(S(N)(=O)=O)cc2)cc(OC)c1OC,-0.7,-16.8,14.4,-8.4
O=C(NCCC1=CCCCC1)c1cc(-c2ccncc2)nc2ccccc12,3.1,1.5,-1.1,26.7
CC1CCN(CCOc2ccccc2-c2ccccc2)CC1,0.3,9.2,10.5,20.5
CCN(CC(O)Cn1c2ccccc2c2ccccc21)S(=O)(=O)c1ccc(F)cc1 (stereo unspecified),10.7*,70.1*,65.4*,13.2
CC1CCN(C(=O)CSc2ccc(-c3ccccc3)nn2)CC1,-0.4,5.7,-1.0,44.1
CCOC(=O)N1CCN(CC(O)COCC2=CCC3CC2C3(C)C)CC1 (stereo unspecified),-0.3,37.6,-3.2,94.2*
COc1cc(N)cc(NC(=O)c2ccncc2)c1,-0.1,-3.1,-7.2,-2.9
SMILES,RAM inhibit,CHOP inhibitor,WT yeast gro inh,L major viab
CC(NC(=O)/C(=C/c1cccc([N+](=O)[O-])c1)NC(=O)c1ccco1)C(=O)O (stereo unspecified),-0.4,8.1,3.7,55.2*
CCOc1ccc(NC(=O)C2CC(C)=C(C)CC2C(=O)O)cc1 (stereo unspecified),0.7,40.2,0.9,80.5*
Cc1ccnc(N2CCC(C(=O)Nc3ccc4c(c3)CCC4)CC2)n1,1.7,23.3,-11.9,-5.4
OC(C#CCCN1CCCCC1)(c1ccccc1)c1ccccc1,.,20.9,.,.
O=C(c1cc2ccc([N+](=O)[O-])cc2oc1=O)N1CCOCC1,-0.6,30.7,-5.1,-6.1
COc1ccc(/C=C/C(=O)OCCCN(C)C)cc1,0.1,10.6,-11.5,5.1
Nc1[nH]n2c(=O)cc(-c3ccccc3)nc2c1N=Nc1ccc2c(c1)OCO2,10.4*,-32.3,16.1,2.6
O=c1c(Cl)c(Nc2cccc(Cl)c2)cnn1-c1nc2ccccc2s1,3.4,-2.4,39.0,55.8*
C=CCNC(=O)C1CCN(c2ccc(S(=O)(=O)N3CCOCC3)cc2[N+](=O)[O-])CC1,-0.6,-14.1,2.3,1.0
CC1(C)CC(=O)C2=C(C1)OC(N)=C(C#N)C21C(=O)N2CCCc3cccc1c32 (stereo unspecified),0.4,41.2,1.9,-3.4
O=C(C1CCCN(Cc2ccccc2)C1)N1CCc2ccccc2C1 (stereo unspecified),0.3,13.0,-12.1,96.4*
COc1ccc2c(c1)CCN1C2CCN2C(=O)CCC21 (stereo unspecified),.,-5.3,.,.
C/C(=N\NC1=NCCN1)c1ccccc1,.,-7.9,.,.
O=C(NCC(c1cccnc1)N1CCN(c2ccccc2F)CC1)c1ccco1 (stereo unspecified),3.2,-4.6,-1.0,89.0*
O=C(CSc1ncnc2c1nnn2-c1ccc(F)cc1)NCC1CCCO1 (stereo unspecified),1.2,-20.2,2.1,40.7
O=C(O)COc1ccccc1/C=N/NC(=O)c1cc2ccccc2cc1O,.,14.3,.,.
COc1ccc(NC(=O)CC2C(=O)N(CCc3ccccc3)C(=S)N2Cc2cccnc2)cc1 (stereo unspecified),0.1,40.9,3.1,84.9*
Cc1ccccc1-n1ncc(C(C)NC(=O)c2ccccc2)c1C (stereo unspecified),-0.3,-9.6,-1.6,0.7
CCOC(=O)C1(Cc2ccccc2)CCN(C2Cc3ccccc3C2)CC1,-0.6,36.3,1.4,83.2*
S=C(NCCc1ccccc1)Nc1ccccc1Cl,1.9,12.5,15.7,67.7*
Cc1cc(C)c2c(=O)cc(C(F)(F)F)oc2n1,0.0,-7.2,-4.5,-4.7
COc1ccc(Cl)cc1C(=O)NC(C)C,0.6,7.8,15.3,-7.6
O=C(c1ccc(CN2CCc3ccccc3C2)cc1)N1CCCCC1,0.9,22.6,12.2,63.5*
O=C(c1ccc(CSc2nc3ccncc3[nH]2)cc1)N1CCN(c2cccc(Cl)c2)CC1,0.1,83.1*,-3.2,32.9
COc1cccc(C(CC(=O)Nc2cccc3ccccc23)NC(=O)c2ccccc2)c1 (stereo unspecified),10.1*,84.2*,-8.6,-2.4
SMILES,RAM inhibit,CHOP inhibitor,WT yeast gro inh,L major viab
Cc1cccc(C)c1N=Cc1c(C(F)(F)F)[nH][nH]c1=O,1.8,17.4,-14.9,-1.9
COCCNC(=O)CN(C(=O)Cn1nnc2ccccc21)c1cc(C)cc(C)c1,0.4,40.5,-9.2,-5.9
CCCC(=O)Nc1cc(-c2nc3ncccc3o2)ccc1C,0.4,-16.0,-5.7,89.1*
Cc1ccc(NC(=O)c2cc([N+](=O)[O-])ccc2NCc2cccnc2)cc1,-0.3,39.3,-16.2,4.2
CCc1ccc(CC2(O)CC(C)N(C)CC2C)cc1 (stereo unspecified),1.5,4.8,0.5,18.4
CCOC(=O)N1CCC(=NNc2ncc(C(F)(F)F)cc2Cl)CC1,1.9,-5.1,10.7,-12.6
O=C(Nc1ncccn1)c1ccc([N+](=O)[O-])cc1,1.6,2.7,-0.1,-2.5
CC1CCc2nc(NC(=O)C3COc4ccccc4O3)sc2C1 (stereo unspecified),4.7,78.5*,52.2,2.2
Cc1cc(CNCc2cn(C)nc2-c2ccc(Oc3ccccc3)cc2)on1,1.7,33.0,18.7,59.6*
COCCCN=C1NN=C(c2cc(C)n(Cc3ccco3)c2C)CS1,0.6,11.1,-6.5,94.8*
COc1ccc(CNC(=O)Cn2nc(-c3ccc4c(c3)OCCO4)ccc2=O)cc1,6.6,7.9,-11.9,2.4
